Laboratory results taken from PubChem BioAssay (EPA / NIEHS).
Where “and” joins values, the source holds several entries; their conditions need not be identical. Identical values can stand only once. Inconclusive results are not listed. More than one record can exist for a structure, and the calls need not agree. Calls of active or inactive are those of the source. Rule for the calls, unless noted: active = hit-call score of the fitted dose curve at least 0.9, where 1 is the maximum; inactive = score below 0.9.

What was measured:
[1] = ATG_NFI_CIS: Attagene CIS-FACTORIAL HepG2 Assay for human Nuclear Factor I (NFI) (AID 2282989); conditions: HepG2 cis-regulatory reporter, NFI response element transcription; actives raise or lower the signal
Summary of the method: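 After transient transfection of HepG2 with cis-promoter reporter constructs and 24 h dosing, RNA is reverse-transcribed, amplified, 6-FAM end-labelled and HpaI-digested before capillary analysis. Bidirectional curve fitting against DMSO.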

[2] = target: Myc proto-oncogene protein (Homo sapiens) (UniProt P01106); assay: ATG_Myc_CIS: Attagene CIS-FACTORIAL HepG2 Assay for human Myelocytomatosis (Myc) Proto-Oncogene Transcription Factor (AID 2282990); conditions: HepG2, Attagene cis-reporter transcription factor activity; actives raise or lower the signal
Sequence of Myc proto-oncogene protein (Homo sapiens) (P01106 whole entry, looked up): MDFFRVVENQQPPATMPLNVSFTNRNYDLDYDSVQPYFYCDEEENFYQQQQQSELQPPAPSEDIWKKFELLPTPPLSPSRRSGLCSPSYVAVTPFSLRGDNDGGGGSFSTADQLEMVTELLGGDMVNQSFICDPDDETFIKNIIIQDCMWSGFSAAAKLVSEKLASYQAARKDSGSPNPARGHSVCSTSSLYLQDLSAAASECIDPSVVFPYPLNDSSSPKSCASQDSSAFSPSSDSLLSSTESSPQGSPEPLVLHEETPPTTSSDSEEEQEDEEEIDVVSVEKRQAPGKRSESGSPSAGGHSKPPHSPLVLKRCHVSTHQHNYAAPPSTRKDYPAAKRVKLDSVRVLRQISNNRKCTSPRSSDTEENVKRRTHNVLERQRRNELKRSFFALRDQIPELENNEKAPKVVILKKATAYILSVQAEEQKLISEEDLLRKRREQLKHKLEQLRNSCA
Summary of the method: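 Cells of the HepG2 human liver line bear multiple cis-driven reporter transcription units. Reporter mRNA after 24 h exposure is reverse-transcribed, amplified, labelled and resolved by capillary electrophoresis, with gain- or loss-of-signal fitting relative to DMSO.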

[3] = ATG_NF_kB_CIS: Attagene CIS-FACTORIAL HepG2 Assay for human Nuclear Factor Kappa B (NF-kB) (AID 2282991); conditions: HepG2 Attagene cis-factorial NF-kB reporter mRNA; actives raise or lower the signal
Summary of the method: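 Transient MRTU transfection of human HepG2 liver cells → 24 h chemical exposure → total RNA, oligo(dT) RT → PCR, 6-FAM primer extension, HpaI digest 2 h 37 C → CE fragment analysis. Bidirectional fitting, DMSO negative control.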

[4] = ATG_NRF2_ARE_CIS: Attagene CIS-FACTORIAL HepG2 Assay for human Nuclear Factor Erythroid 2 Related Factor 2 (NFR2) response to Antioxidant Response Elements (ARE) (AID 2282992); conditions: HepG2 Attagene ARE/NRF2 reporter, transcription factor activity; actives raise or lower the signal
Summary of the method: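 Transient MRTU transfection of HepG2; 24 h compound exposure; TriZol RNA, RT with oligo(dT), PCR, 6-FAM primer extension, HpaI cut, CE. Bidirectional fit vs DMSO.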

[5] = target: Cellular tumor antigen p53 (Homo sapiens) (UniProt P04637); assay: ATG_p53_CIS: Attagene CIS-FACTORIAL HepG2 Assay for human p53 Transcription Factor (AID 2282994); conditions: HepG2 p53 cis-element reporter, Attagene mRNA; actives raise or lower the signal
Sequence of Cellular tumor antigen p53 (Homo sapiens) (P04637 whole entry, looked up): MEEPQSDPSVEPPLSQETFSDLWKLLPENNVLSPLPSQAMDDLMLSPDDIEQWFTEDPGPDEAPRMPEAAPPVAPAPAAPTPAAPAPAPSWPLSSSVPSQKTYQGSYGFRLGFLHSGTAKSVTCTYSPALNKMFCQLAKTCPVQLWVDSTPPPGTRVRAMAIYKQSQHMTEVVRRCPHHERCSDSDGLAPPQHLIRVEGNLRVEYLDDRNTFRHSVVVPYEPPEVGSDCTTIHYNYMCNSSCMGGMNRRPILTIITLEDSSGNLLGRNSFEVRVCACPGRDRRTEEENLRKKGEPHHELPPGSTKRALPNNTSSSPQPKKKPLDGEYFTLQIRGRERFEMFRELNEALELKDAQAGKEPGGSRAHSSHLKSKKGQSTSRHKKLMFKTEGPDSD
Summary of the method: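 HepG2, transient MRTU transfection (cis promoter elements, endogenous TFs); 24 h dosing; RNA isolation, RT-PCR, 6-FAM primer extension, HpaI digest, CE fluorescence; bidirectional fit vs DMSO.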

[6] = target: human Peroxisome Proliferator-activated Receptor alpha (PPARa), PPARA (gene 5465) (UniProt Q07869); assay: ATG_PPARa_TRANS: Attagene TRANS-FACTORIAL HepG2 Assay for human Peroxisome Proliferator-activated Receptor alpha (PPARa) (AID 2283001; active = hit-call score of the fitted dose curve at least 0.9, where 1 is the maximum)
Sequence of human Peroxisome Proliferator-activated Receptor alpha (PPARa), PPARA (gene 5465) (Q07869 whole entry, looked up, the tested form may be a part): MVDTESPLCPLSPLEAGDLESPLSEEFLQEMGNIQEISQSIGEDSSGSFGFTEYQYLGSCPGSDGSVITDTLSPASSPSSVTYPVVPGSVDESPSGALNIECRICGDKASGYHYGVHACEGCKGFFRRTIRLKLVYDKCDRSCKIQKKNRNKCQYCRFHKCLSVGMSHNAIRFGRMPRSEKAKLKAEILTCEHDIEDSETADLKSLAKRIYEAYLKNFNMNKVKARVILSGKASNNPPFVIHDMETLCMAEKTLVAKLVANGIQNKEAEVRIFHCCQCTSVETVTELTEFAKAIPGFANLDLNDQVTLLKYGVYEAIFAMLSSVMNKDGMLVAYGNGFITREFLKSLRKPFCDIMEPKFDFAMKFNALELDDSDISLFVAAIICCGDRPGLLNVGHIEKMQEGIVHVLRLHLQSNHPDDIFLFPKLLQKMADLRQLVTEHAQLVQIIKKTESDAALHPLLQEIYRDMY
Summary of the method: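 Reporter transcripts from GAL4-UAS units in transfected HepG2 were quantified 24 h after dosing. Detection used reverse transcription, PCR, fluorescent primer extension and capillary electrophoresis, with DMSO as baseline.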

[7] = target: human Peroxisome Proliferator-activated Receptor delta (PPARd), PPARD (gene 5467) (UniProt Q03181); assay: ATG_PPARd_TRANS: Attagene TRANS-FACTORIAL HepG2 Assay for human Peroxisome Proliferator-activated Receptor delta (PPARd) (AID 2283002; active = hit-call score of the fitted dose curve at least 0.9, where 1 is the maximum)
Sequence of human Peroxisome Proliferator-activated Receptor delta (PPARd), PPARD (gene 5467) (Q03181 whole entry, looked up): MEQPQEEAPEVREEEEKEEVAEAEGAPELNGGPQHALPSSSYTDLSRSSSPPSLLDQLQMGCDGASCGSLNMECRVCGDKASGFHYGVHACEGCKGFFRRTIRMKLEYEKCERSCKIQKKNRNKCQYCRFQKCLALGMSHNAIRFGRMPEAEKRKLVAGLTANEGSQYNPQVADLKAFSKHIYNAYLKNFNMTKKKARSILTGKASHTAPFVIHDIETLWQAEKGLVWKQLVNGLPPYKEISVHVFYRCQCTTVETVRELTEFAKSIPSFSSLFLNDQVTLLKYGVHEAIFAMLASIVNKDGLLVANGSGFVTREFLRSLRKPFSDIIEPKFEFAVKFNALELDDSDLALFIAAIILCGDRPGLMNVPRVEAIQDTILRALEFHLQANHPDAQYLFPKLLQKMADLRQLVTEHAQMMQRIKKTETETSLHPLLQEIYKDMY
Summary of the method: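 Cell-based TRANS reporter: HepG2, transient MRTU transfection, 24 h exposure. Readout = reporter mRNA (RT-PCR/CE, 6-FAM). Gain-of-signal fit vs DMSO control.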

[8] = target: human Retinoic Acid Receptor gamma (RARg), RARG (gene 5916) (UniProt P13631); assay: ATG_RARg_TRANS: Attagene TRANS-FACTORIAL HepG2 Assay for human Retinoic Acid Receptor gamma (RARg) (AID 2283009; active = hit-call score of the fitted dose curve at least 0.9, where 1 is the maximum)
Sequence of human Retinoic Acid Receptor gamma (RARg), RARG (gene 5916) (P13631 whole entry, looked up, the tested form may be a part): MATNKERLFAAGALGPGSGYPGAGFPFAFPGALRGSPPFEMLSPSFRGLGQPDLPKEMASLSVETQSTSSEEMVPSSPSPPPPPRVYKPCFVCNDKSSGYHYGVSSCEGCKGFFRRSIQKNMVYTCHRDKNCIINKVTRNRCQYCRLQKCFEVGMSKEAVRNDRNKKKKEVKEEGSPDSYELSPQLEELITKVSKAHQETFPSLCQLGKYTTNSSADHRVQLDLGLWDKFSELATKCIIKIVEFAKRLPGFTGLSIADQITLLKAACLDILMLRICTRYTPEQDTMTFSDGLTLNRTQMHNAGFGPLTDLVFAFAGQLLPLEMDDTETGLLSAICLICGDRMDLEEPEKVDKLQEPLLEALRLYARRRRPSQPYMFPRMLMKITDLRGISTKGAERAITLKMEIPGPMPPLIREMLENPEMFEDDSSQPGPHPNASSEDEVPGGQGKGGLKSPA
Summary of the method: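 HepG2 cells transiently transfected with multiplexed reporter units expressing chimeric RARg-GAL4 and GAL4-UAS-driven reporters; 24 h compound exposure. Reporter mRNA quantified by RT-PCR with fluorescent labelling and capillary electrophoresis; gain-of-signal fitted relative to DMSO baseline.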

[9] = ATG_Oct_MLP_CIS: Attagene CIS-FACTORIAL HepG2 Assay for human Octamer-Binding Transcription Factor (Oct) (AID 2282993); conditions: HepG2 Attagene cis-factorial Oct reporter, mRNA; actives raise or lower the signal
Summary of the method: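 Cells of the HepG2 line express promoter-controlled reporter sequences whose mRNA levels, after 24 h treatment, are measured by RT-PCR and capillary electrophoresis. Increases and decreases are scored relative to DMSO.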

[10] = target: Peroxisome proliferator-activated receptor gamma (Homo sapiens) (UniProt P37231); assay: ATG_PPARg_TRANS: Attagene TRANS-FACTORIAL HepG2 Assay for human Peroxisome Proliferator-activated Receptor-gamma (PPARg) (AID 2283007; active = hit-call score of the fitted dose curve at least 0.9, where 1 is the maximum)
Sequence of Peroxisome proliferator-activated receptor gamma (Homo sapiens) (P37231 whole entry, looked up, the tested form may be a part): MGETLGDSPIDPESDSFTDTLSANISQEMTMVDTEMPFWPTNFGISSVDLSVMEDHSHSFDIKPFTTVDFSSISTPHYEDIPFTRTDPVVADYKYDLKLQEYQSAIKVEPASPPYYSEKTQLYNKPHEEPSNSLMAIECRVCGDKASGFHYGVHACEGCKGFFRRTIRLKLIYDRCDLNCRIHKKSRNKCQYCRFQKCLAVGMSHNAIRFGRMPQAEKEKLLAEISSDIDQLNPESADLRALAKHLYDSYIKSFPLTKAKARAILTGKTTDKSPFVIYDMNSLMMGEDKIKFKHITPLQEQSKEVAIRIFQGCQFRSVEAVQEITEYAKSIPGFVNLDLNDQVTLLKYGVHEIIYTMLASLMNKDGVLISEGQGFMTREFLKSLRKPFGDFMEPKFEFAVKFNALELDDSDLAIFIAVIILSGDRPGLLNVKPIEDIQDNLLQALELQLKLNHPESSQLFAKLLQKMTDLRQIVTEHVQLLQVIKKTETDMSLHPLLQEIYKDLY
Summary of the method: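 Transient transfection of HepG2 with GAL4-UAS-driven reporter units; chemical dosing 24 h; total RNA → oligo(dT) RT → PCR with reporter primers → 6-FAM primer extension → HpaI digest 2 h 37 C → capillary electrophoresis. Positive direction vs DMSO.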

[11] = target: Nuclear receptor subfamily 1 group I member 2 (Homo sapiens) (UniProt O75469); assay: ATG_PXR_TRANS: Attagene TRANS-FACTORIAL HepG2 Assay for human Pregnane X Receptor (PXR) (AID 2283008; active = hit-call score of the fitted dose curve at least 0.9, where 1 is the maximum)
Sequence of Nuclear receptor subfamily 1 group I member 2 (Homo sapiens) (O75469 whole entry, looked up, the tested form may be a part): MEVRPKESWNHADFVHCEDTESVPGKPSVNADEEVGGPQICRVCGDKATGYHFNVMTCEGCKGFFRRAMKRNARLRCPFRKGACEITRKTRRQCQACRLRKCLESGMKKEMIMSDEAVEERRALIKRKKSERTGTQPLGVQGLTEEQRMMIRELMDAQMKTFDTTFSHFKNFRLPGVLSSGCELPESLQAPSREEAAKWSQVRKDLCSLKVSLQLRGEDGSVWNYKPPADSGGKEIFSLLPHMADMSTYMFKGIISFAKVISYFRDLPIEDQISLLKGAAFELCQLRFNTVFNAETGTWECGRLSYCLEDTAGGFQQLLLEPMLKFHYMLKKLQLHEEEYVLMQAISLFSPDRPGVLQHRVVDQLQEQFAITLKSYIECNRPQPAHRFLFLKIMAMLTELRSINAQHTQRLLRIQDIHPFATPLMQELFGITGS
Summary of the method: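 Read-out is fluorescence of labelled reporter cDNA fragments separated by capillary electrophoresis after RT-PCR and HpaI digestion. Source: HepG2 cells carrying PXR-GAL4/UAS reporter constructs, treated 24 h; activity fitted upward relative to DMSO.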

[12] = BSK_3C_TissueFactor: BioMAP Diversity Plus: 3C Assay for Tissue Factor Biomarker Activity (AID 2282997); conditions: BioMAP 3C HUVEC, tissue factor biomarker readout; actives raise or lower the signal
Summary of the method: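 ELISA read-out of Tissue Factor levels on human umbilical vein endothelium collected 24 h after chemical dosing. Gain or loss of signal was fitted relative to DMSO.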

[13] = BSK_3C_uPAR: BioMAP Diversity Plus: 3C Assay for Urokinase-type plasminogen activator receptor (uPAR) Biomarker Activity (AID 2282998); conditions: BioMAP 3C HUVEC, uPAR biomarker ELISA; actives raise or lower the signal
Summary of the method: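 Endothelial primary cells of human umbilical vein origin received test chemical; 24 h later uPAR was assayed by ELISA. Fitting was bidirectional, DMSO as negative control.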

[14] = BSK_3C_VCAM1: BioMAP Diversity Plus: 3C Assay for Vascular cell adhesion molecule 1 (VCAM1) Biomarker Activity (AID 2282999); conditions: BioMAP 3C HUVEC, VCAM1 ELISA, cytokine-stimulated; actives raise or lower the signal
Summary of the method: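 Endothelial cells from human umbilical vein are treated with test chemical. At 24 h, VCAM-1 is measured by ELISA, and responses in either direction are fitted relative to DMSO.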

[15] = BSK_4H_Eotaxin3: BioMAP Diversity Plus: 4H Assay for Eotaxin 3 Biomarker Activity (AID 2283000); conditions: primary human endothelial cells (HUVEC); actives raise or lower the signal
Summary of the method: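 Chemicals were added to human umbilical vein endothelium cultures, and Eotaxin-3 was quantified by ELISA at 24 h. Values were derived by bidirectional fitting with DMSO serving as negative control and activity baseline.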

[16] = read-out: Intercellular Adhesion Molecule 1 (ICAM1), ICAM1 (gene 3383); assay: BSK_3C_ICAM1: BioMAP Diversity Plus: 3C Assay for Intercellular Adhesion Molecule 1 (ICAM1) Biomarker Activity (AID 2283003); conditions: primary human endothelial cells (HUVEC); actives raise or lower the signal
Summary of the method: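 Primary human umbilical vein endothelial cells in the BioMAP 3C system were exposed to chemicals for 24 h, then ICAM-1 was quantified by ELISA. Activity was fitted bidirectionally against the DMSO negative control baseline.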

[17] = target: human Retinoic Acid Receptor beta (RARb), RARB (gene 5915) (UniProt P10826); assay: ATG_RARb_TRANS: Attagene TRANS-FACTORIAL HepG2 Assay for human Retinoic Acid Receptor beta (AID 2283004; active = hit-call score of the fitted dose curve at least 0.9, where 1 is the maximum)
Sequence of human Retinoic Acid Receptor beta (RARb), RARB (gene 5915) (P10826 whole entry, looked up): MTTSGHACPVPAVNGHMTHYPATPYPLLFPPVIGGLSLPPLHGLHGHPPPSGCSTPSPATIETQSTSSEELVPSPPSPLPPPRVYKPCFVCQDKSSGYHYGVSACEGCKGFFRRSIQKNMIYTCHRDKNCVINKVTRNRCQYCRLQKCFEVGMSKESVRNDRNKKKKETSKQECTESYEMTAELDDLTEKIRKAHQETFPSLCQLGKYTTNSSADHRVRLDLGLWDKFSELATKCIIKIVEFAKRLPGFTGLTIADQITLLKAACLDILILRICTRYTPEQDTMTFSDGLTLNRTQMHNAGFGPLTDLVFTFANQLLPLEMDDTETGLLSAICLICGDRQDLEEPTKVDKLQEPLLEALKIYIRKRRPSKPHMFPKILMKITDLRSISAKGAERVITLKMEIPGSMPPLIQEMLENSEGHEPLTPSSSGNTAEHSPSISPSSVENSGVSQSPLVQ
Summary of the method: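 Transient transfection of HepG2 with multiple reporter units → chemical dosing, 24 h → total RNA isolation → RT with oligo(dT) → reporter-specific PCR, 6-FAM primer extension, HpaI digest → capillary electrophoresis. Positive direction vs DMSO control.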

[18] = target: Retinoic acid receptor alpha (Homo sapiens) (UniProt P10276); assay: ATG_RARa_TRANS: Attagene TRANS-FACTORIAL HepG2 Assay for human Retinoic Acid Receptor alpha (RARa) (AID 2283005; active = hit-call score of the fitted dose curve at least 0.9, where 1 is the maximum)
Sequence of Retinoic acid receptor alpha (Homo sapiens) (P10276 whole entry, looked up, the tested form may be a part): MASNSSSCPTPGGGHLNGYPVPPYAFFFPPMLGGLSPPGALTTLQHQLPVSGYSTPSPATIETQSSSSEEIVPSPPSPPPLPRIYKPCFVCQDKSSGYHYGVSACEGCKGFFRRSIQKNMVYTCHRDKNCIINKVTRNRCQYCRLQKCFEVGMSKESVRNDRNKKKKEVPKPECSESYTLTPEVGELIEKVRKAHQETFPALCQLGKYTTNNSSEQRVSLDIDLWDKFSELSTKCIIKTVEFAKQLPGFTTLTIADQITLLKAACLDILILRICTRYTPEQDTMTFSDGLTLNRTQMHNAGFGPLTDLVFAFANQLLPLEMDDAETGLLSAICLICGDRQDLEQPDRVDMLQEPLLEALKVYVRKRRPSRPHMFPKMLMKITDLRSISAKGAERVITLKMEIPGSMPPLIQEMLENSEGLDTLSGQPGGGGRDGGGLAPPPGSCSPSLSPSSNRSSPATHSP
Summary of the method: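 Reporter transcripts, measured by RT-PCR with fluorescent labeling and capillary electrophoresis after 24 h dosing, reflect activity of an exogenous human RARa–GAL4 fusion in transiently transfected HepG2. Fitted for increase relative to DMSO.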

[19] = BSK_3C_Proliferation: Cell Proliferation Assessment in the BioMAP Diversity Plus: 3C Assay (AID 2283006); conditions: primary human endothelial cells (HUVEC);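 for AC50: potency may reflect either rise or fall in cell number versus DMSO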
Summary of the method: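 Human umbilical vein endothelial cells were grown sub-confluent and exposed to chemical for 48 h, then fixed with 10% TCA and stained with 0.1% sulforhodamine B; absorbance at 560 nm gave relative cell number, fitted bidirectionally against DMSO baseline.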

Measured: AC50

CCCCCCOC(=O)c1ccccc1
inactive: [1] | [2] | [3] | [4] | [5] | [6] | [7] | [8]

CN(C)Cc1ccccc1O
active: [9] 179 µM
inactive: [2] | [4] | [6] | [7] | [10] | [11]

CC(C)(C)C(=O)CC(=O)C(F)(F)C(F)(F)C(F)(F)F
inactive: [1] | [2] | [3] | [4] | [12] | [13] | [14] | [15] | [6] | [7] | [16] | [17] | [18] | [10] | [11] | [8]
active: [19] 43.3 µM and 44.3 µM

Cc1ccc(S(=O)(=O)OCC(F)(F)C(F)(F)C(F)(F)C(F)(F)C(F)(F)C(F)F)cc1
inactive: [2] | [3] | [4] | [5] | [12] | [13] | [14] | [15] | [7] | [16] | [17] | [19] | [10] | [8]
active: [19] 30 µM | [11] 2.98 µM

CCc1ccc(C(c2ccc(CC)cc2)C(Cl)Cl)cc1
inactive: [2] | [9] | [5] | [12] | [7] | [16] | [10]
active: [4] 56.5 µM | [13] 12.2 µM | [14] 27.4 µM | [15] 14.1 µM | [19] 13.1 µM | [11] 3.55 µM

FC(F)(F)C(F)(F)C(F)(F)CI
inactive: [1] | [2] | [3] | [4] | [9] | [12] | [13] | [14] | [15] | [16] | [17] | [18] | [19] | [11]
